Reference: PubChem BioAssay (Tox21)
A number with no mark means an inactive call. Activity calls are given as the source filed them. Calls follow the shape of the dose curve; as a rule, active = well fitted curve in the direction sought with a large enough effect in the repeat runs; inconclusive = weak or mixed curves; inactive = flat fitted curve, though single readings scatter.

Assay: qHTS assay to test for compound auto fluorescence at 460 nm (blue) in HEK293 cell free culture (AID 720681)
Conditions: cell-free medium, autofluorescence 405/460 nm (blue); series mostly up to 91.3 µM; fluorescence, % of fluorescent control: at the top concentration
Excerpt: U.S. Tox21 Program National Center for Advancing Translational Sciences [NCATS] NIH Chemical Genomics Center [NCGC] U.S. Environmental Protection Agency [EPA] National Institutes of Environmental Health Sciences [NIEHS] National Toxicology Program [NTP] U.S. Food and Drug Administration [FDA] Tox21 Assay Overview: Compound auto fluorescence often interferes with screening of the compound library against various biological targets and signaling pathways. Some of these compounds may have fluorophoric properties. Such properties may interfere with the assay outputs resulting in false positives and/or negatives. To decrease such complications and ensure the compound activities are relevant in terms of biological response, the Tox21 10K compound library was screened for auto fluorescence. From the fluorophores used as reporter signals in our screening assays, the auto fluorescence equivalencies of compounds against three fluorophores have been evaluated: Triamterene, Fluorescein and Rose Bengal sodium for blue, green and red fluorescence, respectively. The fluorescence intensities were measured using Excitation/Emission wavelengths at 405/460nm, 485/535nm and 540/590nm for blue, green and red labels, respectively. This assay includes the blue fluorescence data.
Tox21 Assay Protocol Summary: 5 uL of culture medium (DMEM containing 10% FBS) per well was dispensed into black wall/clear bottom 1536-well plates using a Multidrop Combi Dispenser (ThermoFisher Scientific, Waltham, MA). After 23 nL compound or DMSO vehicle was transferred into assay plate by a pintool work station (Kalypsys, San Diego, CA), fluorescence intensities in the assay plates were measured by an Envision (PerkinElmer, Shelton, CT) plate reader using three labels for measuring blue, green and red fluorescence at […] 460, 535 and 590nm respectively.
% is scaled to controls: 0 for no effect and ±100 for the full control effect.

Row | Structure (SMILES) | fluorescence, % of fluorescent control | outcome
1 | C=CCCC(=O)O | 0.0425% | –
2 | NCCCC[C@H](N[C@@H](CCc1ccccc1)C(=O)O)C(=O)N1CCC[C@H]1C(=O)O | -0.095% [at 18.6 µM] | –
3 | CN(C)C(=O)Oc1ccc[n+](C)c1 | -0.161% [at 46 µM] | –
4 | Nc1ccn([C@@H]2O[C@H](CO)[C@@H](O)C2(F)F)c(=O)n1 | -0.0267% [at 46 µM] | –
5 | CC(=O)Nc1ccc(OCC(O)CNC(C)C)cc1 (stereo not given) | -0.0137% [at 46 µM] | –
6 | C[N+]1(CC2COC(c3ccccc3)(c3ccccc3)O2)CCCCC1 (stereo not given) | -0.104% [at 46 µM] | –
7 | c1ccc(Cc2ccccc2)cc1 | 0.0919% | –
8 | N[C@H](C(=O)O)[C@@H](O)c1ccc(O)c(O)c1 | 5.3% [at 46 µM] | –
9 | Cc1ccc(C(=O)c2ccc(CC(=O)O)n2C)cc1 | 0.0612% [at 18.6 µM] | –
10 | C[C@H]1[C@H](NC(=O)/C(=N/OC(C)(C)C(=O)O)c2csc(N)n2)C(=O)N1S(=O)(=O)O (stereo in doubt) | 0.0562% [at 18.6 µM] | –
11 | C[N+]12CCC(CC1)C(OC(=O)C(O)(c1ccccc1)c1ccccc1)C2 (stereo not given) | 0.066% [at 18.6 µM] | –
12 | CC(C)=CCC/C(C)=C/C#N | 0.0683% [at 95.7 µM] | –
13 | C=CC(=O)OCCCl | 0.0588% [at 95.7 µM] | –
14 | CCC(C)(CN(C)C)OC(=O)c1ccccc1 (stereo not given) | -0.0658% [at 18.6 µM] | –
15 | O=C(c1ccccc1O)c1ccccc1O | 0.135% | –
16 | Nc1c2c(nc3c1CCC3)CCCC2 | -0.0184% [at 46 µM] | –
17 | COc1cc(C(=O)OC(COCCC(C)C)CN2CCOCC2)cc(OC)c1OC (stereo not given) | 0.146% [at 46 µM] | –
18 | NCCCC(N)(C(=O)O)C(F)F (stereo not given) | 0.0241% [at 46 µM] | –
19 | CCOC(=O)CCC(=O)OCC | -0.291% | –
20 | CC[N+](CC)(CC)CCOc1cccc(OCC[N+](CC)(CC)CC)c1OCC[N+](CC)(CC)CC | -0.142% [at 46 µM] | –

Row | Structure (SMILES) | fluorescence, % of fluorescent control | outcome
21 | FB(F)F | -0.16% [at 95.7 µM] | –
22 | CC(=O)N[C@H]1[C@H]([C@H](O)[C@H](O)CO)OC(C(=O)O)=C[C@@H]1N=C(N)N | -0.0157% [at 46 µM] | –
23 | O=S(=O)(O)c1cccc2ccccc12 | -0.0794% | –
24 | CC(C)CC(C)(N)C#N (stereo not given) | -0.0659% [at 95.7 µM] | –
25 | CCCCOCCOC(=O)COc1cc(Cl)c(Cl)cc1Cl | -0.0521% | –
26 | C[C@@H]1C[C@H]2[C@@H]3C[C@H](F)C4=CC(=O)C(Cl)=C[C@]4(C)[C@@]3(F)[C@@H](O)C[C@]2(C)[C@@]1(O)C(=O)CO | -0.107% [at 46 µM] | –
27 | Nc1ccn([C@@H]2O[C@H](CO)[C@@H](O)C2O)c(=O)n1 (stereo not given in full) | – | inactive
28 | [Ca+2] | -0.0415% | –
29 | O=[N+]([O-])c1ccc(/C=N\O)o1 | 0.0216% [at 46 µM] | –
30 | CCN[C@H]1C[C@H](C)S(=O)(=O)c2sc(S(N)(=O)=O)cc21 | -0.0362% [at 46 µM] | –
31 | CC(C)(C)c1ccc(-c2ccc(C(C)(C)C)cc2)cc1 | -0.162% | –
32 | COc1cccc(OC)c1C(=O)N[C@@H]1C(=O)N2[C@@H]1SC(C)(C)[C@@H]2C(=O)O | 0.0043% [at 46 µM] | –
33 | CCCCCCCCCCCCCCC(=O)O | 0.158% | –
34 | CC(C#N)(CCC(=O)O)N=NC(C)(C#N)CCC(=O)O (stereo not given) | 0.131% | –
35 | C[N+](C)(C)CCCCCCCCCC[N+](C)(C)C | -0.0701% [at 46 µM] | –
36 | CN(C)CCN(C)CCN(C)C | 0.0028% | –
37 | CCCCCC(=O)OCCc1ccccc1 | 0.0218% | –
38 | CN1[C@@H]2CC[C@H]1CC(OC(=O)C(O)c1ccccc1)C2 (stereo not given in full) | – | inactive
39 | C=C(C)C(=O)OCC1CCCO1 (stereo not given) | -0.0695% | –
40 | CC1=CC(=O)[C@H]2C[C@@H]1C2(C)C | -0.0814% | –
